Assay outcomes: PubChem, The Scripps Research Institute Molecular Screening Center
CHRM1 agonist – activates human CHRM1 receptor. P11229. CHO-K1 hM1, Fluo-8 calcium fluorescence, agonist mode; 0% DMSO, 100% acetylcholine EC100. activation, % at 3 µM. 0.33% of 360,000 active. AID 588814;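 active means activation above the run's mean compound activation plus 3 SD, cut at about 16% in these data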;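 further: peak over basal fluorescence ratio within a 140 s kinetic read after compound addition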
Target sequence (P11229 whole entry, looked up): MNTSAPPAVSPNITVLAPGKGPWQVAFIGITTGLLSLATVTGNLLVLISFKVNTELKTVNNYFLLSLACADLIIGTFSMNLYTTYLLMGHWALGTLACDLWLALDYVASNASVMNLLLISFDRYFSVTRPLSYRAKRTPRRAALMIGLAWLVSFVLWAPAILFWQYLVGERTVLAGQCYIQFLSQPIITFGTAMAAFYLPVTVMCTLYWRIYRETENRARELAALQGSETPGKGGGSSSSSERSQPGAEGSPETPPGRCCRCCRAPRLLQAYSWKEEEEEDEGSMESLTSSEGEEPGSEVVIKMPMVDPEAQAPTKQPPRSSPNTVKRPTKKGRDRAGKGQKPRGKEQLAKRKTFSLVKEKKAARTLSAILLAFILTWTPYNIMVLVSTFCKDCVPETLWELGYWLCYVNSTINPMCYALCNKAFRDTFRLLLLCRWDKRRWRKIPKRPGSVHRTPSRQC
CHRM1 antagonist – blocks human M1 muscarinic receptor. AID 588852. P11229. 1.3% of 360,000 active. inhibition, % at 3 µM. CHO-K1 hM1, Fluo-8 calcium fluorescence, ACh EC80 antagonist;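 active means percent inhibition above its own plate's cutoff, namely the mean of that plate's compound wells plus 3 SD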;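 further: peak over basal fluorescence ratio during 140 s after agonist addition; 0% = ACh EC80 plus DMSO and 100% = DMSO alone without agonist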
CHO-K1 Ca antag – M1 antagonist counterscreen hit in parental CHO-K1 cells | 0.6% of 360,000 active | inhibition, % at 3 µM | ATP-induced calcium, Fluo-8 fluorescence | AID 602250;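 active means inhibition above a per-plate cutoff, the plate's mean sample inhibition plus 3 SD, cut at about 24% in these data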;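 further: 0% = DMSO plus EC80 ATP and 100% = DMSO alone without ATP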
CHO-K1 Ca PAM – nonselective activator or artifact in parental CHO-K1 calcium assay | ATP EC20, Fluo-8 calcium fluorescence; 0% at ATP EC20, 100% at ATP max | activation, % at 3 µM | 0.02% of 360,000 active | AID 602247;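 active means activation above the run cutoff, the mean activation of all test compounds plus 3 SD, cut at about 40% in these data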;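 further: peak over basal fluorescence ratio in a 140 s read after ATP addition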
M1 PAM – potentiates human M1 receptor response to acetylcholine; P11229; 0.088% of 360,000 active; AID 588819; CHO-K1 hM1, Fluo-8 calcium fluorescence, ACh EC20; 0% = ACh EC20, 100% = maximal ACh; activation, % at 3 µM; in the data active means activation above about 19%, passing the limit was not always enough
M1 ag parental – M1 agonist counterscreen hit in parental CHO-K1 cells; activation, % at 3 µM; Fluo-8 calcium fluorescence; scaled to maximal ATP response, vehicle zero; 0.48% of 360,000 active; in the data active means activation above about 15%;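 further: untransfected CHO-K1 host cells lacking M1 receptor as counterscreen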
Active calls of the source: *. The list is not random: actives were taken first. Their share in the collection is about 2.3%.

`COc1ccc(C(=O)C2CCCN(C(=O)CCc3scnc3C)C2)c(C)c1` (stereo unspecified) gave CHRM1 agonist -7, CHRM1 antagonist -9, CHO-K1 Ca antag 3, CHO-K1 Ca PAM 12, M1 PAM 10 and M1 ag parental 18*.
For CCCN(CCC)S(=O)(=O)c1ccc(C(=O)Nc2c(C)n(C)n(-c3ccccc3)c2=O)cc1 the results were CHRM1 agonist -6, CHRM1 antagonist 39*, CHO-K1 Ca antag -15, CHO-K1 Ca PAM 13, M1 PAM 0 and M1 ag parental 0.
Screening COc1ccccc1NC(=O)Cn1nnc(-c2ccccc2NS(=O)(=O)c2ccccc2)n1 returned CHRM1 agonist -2, CHRM1 antagonist 24, CHO-K1 Ca antag 28*, CHO-K1 Ca PAM -6, M1 PAM -9 and M1 ag parental 9.
CC1=C(C(=O)N2CCOCC2)CC(CC(=O)NC2CCCC2)C(=O)N1Cc1ccccc1 (stereo unspecified) was read as CHRM1 agonist 0, CHRM1 antagonist -15, CHO-K1 Ca antag -14, CHO-K1 Ca PAM 15, M1 PAM 10 and M1 ag parental 0.
Screening CCOc1ccccc1CNC(=O)C1CCCN(c2nnc(C)c3c(C)n(-c4ccccc4)nc23)C1 (stereo unspecified) returned CHRM1 agonist -6, CHRM1 antagonist 43*, CHO-K1 Ca antag -23, CHO-K1 Ca PAM 4, M1 PAM -19 and M1 ag parental -2.
CCCNC(=O)CN1C(=O)COc2ccc(S(=O)(=O)N3CC(C)CC(C)C3)cc21 (stereo unspecified) was read as CHRM1 agonist -3, CHRM1 antagonist -10, CHO-K1 Ca antag -15, CHO-K1 Ca PAM 6, M1 PAM 8 and M1 ag parental -1.
For Cc1ccc(OCCCCNC2CCCC(C)C2C)c(C)c1 (stereo unspecified) the results were CHRM1 agonist -14, CHRM1 antagonist 48*, CHO-K1 Ca antag 4, CHO-K1 Ca PAM 14, M1 PAM -32 and M1 ag parental 5.
Screening CC1CC(=Cc2ccc(N)cc2)C(=O)O1 (stereo unspecified) returned CHRM1 agonist -6, CHRM1 antagonist -7, CHO-K1 Ca antag -12, CHO-K1 Ca PAM 13, M1 PAM 4 and M1 ag parental 1.
Screening O=C(NCCc1ccccc1)C(=O)c1cn(CC(=O)N2CCCC2)c2ccccc12 returned CHRM1 agonist -4, CHRM1 antagonist -8, CHO-K1 Ca antag 24*, CHO-K1 Ca PAM -10, M1 PAM 7 and M1 ag parental 1.
Screening COc1ccc2nc(C)cc(SCC(NC(C)=O)C(=O)OC(C)C)c2c1 (stereo unspecified) returned CHRM1 agonist -4, CHRM1 antagonist 11, CHO-K1 Ca antag 26*, CHO-K1 Ca PAM -25, M1 PAM -7 and M1 ag parental 1.
`CCOC(=O)c1nc(C)n(-c2cc(OC)c(Cl)cc2Cl)n1` gave CHRM1 agonist -7, CHRM1 antagonist -10, CHO-K1 Ca antag 1, CHO-K1 Ca PAM 3, M1 PAM 15 and M1 ag parental 0.
`NC(=O)CC(NC(=O)Cc1cccc2ccccc12)c1ccc(N2CCc3ccccc3C2)c([N+](=O)[O-])c1` (stereo unspecified) gave CHRM1 agonist -5, CHRM1 antagonist -6, CHO-K1 Ca antag -1, CHO-K1 Ca PAM -4, M1 PAM 7 and M1 ag parental 0.
For O=C(Nc1nc(-c2ccccc2)cs1)c1ccc(N2CCOCC2)c([N+](=O)[O-])c1 the results were CHRM1 agonist 0, CHRM1 antagonist 37, CHO-K1 Ca antag 25*, CHO-K1 Ca PAM -2, M1 PAM -18 and M1 ag parental 12.
CCc1nnc(NC(=O)CCC(=O)N2CCN(Cc3ccc(F)cc3)CC2)s1 was read as CHRM1 agonist 16*, CHRM1 antagonist -9, CHO-K1 Ca antag -3, CHO-K1 Ca PAM -8, M1 PAM -2 and M1 ag parental 0.
`N#CC1=C(N)SC(N)=C(C#N)C1CCc1ccccc1` gave CHRM1 agonist 12, CHRM1 antagonist 9, CHO-K1 Ca antag 29*, CHO-K1 Ca PAM -9, M1 PAM 4 and M1 ag parental 7.
`O=C1/C(=C/c2ccc(F)cc2)CCC1C1CCCC1` (stereo unspecified) gave CHRM1 agonist -3, CHRM1 antagonist -16, CHO-K1 Ca antag 24*, CHO-K1 Ca PAM -12, M1 PAM 7 and M1 ag parental 0.
For Cc1ccccc1OCCn1cc(C(=O)C(=O)N2CCOCC2)c2ccccc21 the results were CHRM1 agonist -5, CHRM1 antagonist 13, CHO-K1 Ca antag -9, CHO-K1 Ca PAM 13, M1 PAM -5 and M1 ag parental 23*.
For CC(C)Nc1nc(NCCN2CCNC2=O)c2sccc2n1 the results were CHRM1 agonist -9, CHRM1 antagonist -11, CHO-K1 Ca antag -9, CHO-K1 Ca PAM 17, M1 PAM -1 and M1 ag parental 0.
Cc1ccc(-c2c[n+](CC(=O)OCc3ccccc3)c3n2CCC3)cc1 was read as CHRM1 agonist -8, CHRM1 antagonist 6, CHO-K1 Ca antag 3, CHO-K1 Ca PAM -1, M1 PAM -9 and M1 ag parental 0.
`CCc1ccccc1NC(=S)N1CCN(c2cccc(OC)c2)CC1` gave CHRM1 agonist 3, CHRM1 antagonist -5, CHO-K1 Ca antag 14, CHO-K1 Ca PAM 12, M1 PAM 8 and M1 ag parental 14.
Screening O=C(CN1C(=O)CSc2ccc(S(=O)(=O)N3CCOCC3)cc21)NCCCN1CCCCC1 returned CHRM1 agonist -6, CHRM1 antagonist 38*, CHO-K1 Ca antag -14, CHO-K1 Ca PAM 13, M1 PAM -15 and M1 ag parental 1.
For Cc1ccc(C2CC(=O)c3cnc(N4CCN(c5ccccc5)CC4)nc3C2)cc1 (stereo unspecified) the results were CHRM1 agonist -5, CHRM1 antagonist 0, CHO-K1 Ca antag -3, CHO-K1 Ca PAM 18, M1 PAM 6 and M1 ag parental 2.
`OCC[C@H]1C[C@@H](O)[C@H](O)[C@]2(CCc3ccccc3CO2)O1` gave CHRM1 agonist 18*, CHRM1 antagonist -2, CHO-K1 Ca antag -14, CHO-K1 Ca PAM 10, M1 PAM 5 and M1 ag parental 0.
N#C/C(=C\c1ccc(N2CCCCC2)o1)C(N)=O was read as CHRM1 agonist -3, CHRM1 antagonist -7, CHO-K1 Ca antag 7, CHO-K1 Ca PAM 7, M1 PAM 5 and M1 ag parental 7.
`CCN(CC(=O)Nc1ccc(NC(C)=O)cc1)C(=O)c1cccnc1Sc1ccc(C)c(C)c1` gave CHRM1 agonist -3, CHRM1 antagonist -13, CHO-K1 Ca antag 14, CHO-K1 Ca PAM 14, M1 PAM 14 and M1 ag parental 0.
CCOc1ccc(NC(=O)COC(=O)CN2CCCCCC2=O)cc1 was read as CHRM1 agonist -4, CHRM1 antagonist 2, CHO-K1 Ca antag -9, CHO-K1 Ca PAM 4, M1 PAM 1 and M1 ag parental 0.
